Laboratory results from PubChem BioAssay (Tox21).
Values without a mark were called inactive. Records with an inconclusive call do not appear. Entries that show only a call come without a potency. Activity calls are given as the source filed them. Unless noted, calls come from the whole dose curve; as a rule, active = well fitted curve in the direction sought with a large enough effect in the repeat runs; inconclusive = weak or mixed curves; inactive = no such curve, though single readings can be large; an effect the other way counts as inactive or inconclusive.

Tests used:
[1] = qHTS assay to identify small molecule antagonists of the estrogen receptor alpha (ER-alpha) signaling pathway using the BG1 cell line in the presence of 0.1 nM 17-beta-estradiol - cell viability counter screen (AID 1259241); note: nearly all actives have a fitted effect of over 40% in size
Procedure, shortened: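 Following 5 days in phenol red-free medium with charcoal-stripped serum, VM7Luc4E2 cells received test compounds alongside 0.1 nM 17beta-estradiol (final) at 37C for 22 hr. Live cells were then quantified via protease-substrate fluorescence.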

[2] = qHTS assay to identify small molecule antagonists of the androgen receptor (AR) signaling pathway using the MDA cell line in the presence of 0.5 nM R1881 - cell viability counter screen (AID 1259242); note: nearly all actives have a fitted effect of over 45% in size
Procedure, shortened: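 Concentration-response screen of compounds for toxicity in MDA-kb2 reporter cells: 16 hr at 37C with 0.5 nM R1881, endpoint live-cell protease fluorescence measured in the reporter wells.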

[3] = qHTS assay to identify small molecule phospholipidosis (PLD) inducers (AID 1259344; active = well fitted curve in the direction sought with a large enough effect; an effect the other way counts as inactive or inconclusive)
Procedure, shortened: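 Cells (HepG2, 900 per well) attach for 4 h, receive LipidTOX Red and compound together, incubate 24 h at 37 C, are fixed 30 min with paraformaldehyde/Hoechst, then imaged at one site per well.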

[4] = qHTS assay to identify small molecule HDAC inhibitors (AID 1259364);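 note: wild-type HCT-116 cells with endogenous class I/II HDAC activity; top concentration of the series differs between compounds; nearly all actives have a fitted effect of over 45% in size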
Procedure, shortened: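 Screening used wild-type human colon HCT-116 cells incubated overnight, dosed with compounds for 2 hours, and assayed with a homogeneous luminogenic HDAC I/II reagent for 30 minutes at room temperature.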

[5] = qHTS assay to identify small molecule HDAC inhibitors - cell viability counter screen (AID 1259365); note: series mostly up to about 92 µM; nearly all actives have a fitted effect of over 50% in size
Procedure, shortened: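 HCT-116 wild-type, overnight attachment; 2hr drug exposure, 37C; CellTiter-Glo luminescent ATP readout after 30min RT.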

[6] = qHTS assay to identify small molecule agonists of the sonic hedgehog signaling (Shh) pathway - cell viability counter screen (AID 1259366); note: nearly all actives have a fitted effect of over 50% in size
Procedure, shortened: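 Compounds in DMSO were pin-transferred onto 3T3 Gli1-Luc cells that had settled 4hr; plates then stood 24hr at 37C and 5% CO2. One hour before the end, CellTiter-Fluor was added and fluorescence recorded.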

[7] = qHTS assay to identify small molecule antagonists of the sonic hedgehog signaling (Shh) pathway - cell viability counter screen (AID 1259367); note: nearly all actives have a fitted effect of over 55% in size
Procedure, shortened: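 Cytotoxicity was assessed in parallel with Shh reporter activity by measuring live-cell protease fluorescence (CellTiter-Fluor) in NIH/3T3 cells stably carrying Gli1-Luc, treated with compound under conditioned medium stimulation for 23 hr plus 1 hr reagent incubation.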

[8] = qHTS assay to identify small molecule agonists of the sonic hedgehog signaling (Shh) pathway (AID 1259368; calls by dose curve;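 note: NIH/3T3-derived 3T3Gli1-Luc cells carrying a stable Gli1-driven firefly luciferase reporter; series mostly up to about 92 µM; nearly all actives have a fitted effect of over 15% in size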)
Procedure, shortened: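 Hedgehog pathway agonism scored by increased firefly luciferase luminescence in 3T3Gli1-Luc cells treated 24 hr at 37 C; detection used a 30 min room-temperature reagent incubation.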

[9] = qHTS assay to identify small molecule agonists of the androgen receptor (AR) signaling pathway in the presence of an antagonist - cell viability counter screen (AID 1259379);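 note: MDA-kb2 human breast cancer cells carrying an MMTV luciferase reporter; series mostly up to about 92 µM; nearly all actives have a fitted effect of over 25% in size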
Procedure, shortened: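 MDA-kb2 viability measured by CellTiter-Fluor fluorescence in the same wells as the luciferase signal; nilutamide 3.0uM final; 15-point compound titration; 16 hr at 37C.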

[10] = qHTS assay to identify small molecule agonists of the estrogen receptor beta (ER-beta) signaling pathway - cell viability counter screen (AID 1259380); note: nearly all actives have a fitted effect of over 30% in size; note: potency is the fitted concentration of half-maximal effect
Procedure, shortened: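 Measured: luminescence from CellTiter-Glo after 30 min at room temperature, added to wells already read for the LiveBLAzer FRET reporter (2 hr substrate); ER-beta-UAS-bla HEK293T cells had 16 hr compound treatment at 37C, 5% CO2.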

[11] = qHTS assay to identify small molecule antagonists of the estrogen receptor beta (ER-beta) signaling pathway - cell viability counter screen (AID 1259382); note: nearly all actives have a fitted effect of over 55% in size; note: potency is the fitted concentration of half-maximal effect
Procedure, shortened: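 Readout: luminescence, CellTiter-Glo, same wells as bla assay. System: ER-beta-UAS-bla GripTite HEK293T, 2% charcoal-stripped FBS. Exposure: compounds plus 1nM 17-beta-estradiol, 16 hr, 37C.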

[12] = target: Estrogen receptor (Homo sapiens) (UniProt P03372); test: qHTS assay to identify small molecule agonists of the estrogen receptor alpha (ER-alpha) signaling pathway in the presence of an antagonist (AID 1259383; calls by dose curve; note: top concentration of the series differs between compounds; nearly all actives have a fitted effect of over 15% in size)
Procedure, shortened: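 Quantitative HTS confirmation: compounds titrated at 15 concentrations onto estrogen-deprived VM7Luc4E2 cells carrying a four-ERE luciferase construct, with ICI-182,780 present at 10.0nM final. Signal is luminescence after 22hr exposure.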

[13] = qHTS assay to identify small molecule agonists or antagonists of the thyroid stimulating hormone receptor (TSHR) signaling pathway - wild type cell line counter screen (AID 1259384; calls by dose curve)
Procedure, shortened: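 Wild-type HEK293 cells were plated 18 h at 37 C/5% CO2, pin-dosed with compound plus Ro20-1724 medium, held 30 min at room temperature, then given cAMP-d2 and anti-cAMP-cryptate; fluorescence was read after 1 h. Fifteen concentrations, triplicate.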

[14] = target: Thyrotropin receptor (Homo sapiens) (UniProt P16473); test: qHTS assay to identify small molecule antagonists of the thyroid stimulating hormone receptor (TSHR) signaling pathway (AID 1259385; calls by dose curve; note: nearly all actives have a fitted effect of over 20% in size)
Procedure, shortened: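 TSHR-HEK293 cells were plated and held 18 h at 37C/5% CO2, then given compound plus Ro20-1724 and stimulated with TSH at 1.5 ng/mL final. After 30 min at room temperature, cAMP was detected with cAMP-d2/anti-cAMP-cryptate (1 h) by fluorescence.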

[15] = qHTS assay to identify small molecule antagonists of the sonic hedgehog signaling (Shh) pathway (AID 1259369; calls by dose curve; note: nearly all actives have a fitted effect of over 45% in size; note: potency is the fitted concentration of half-maximal effect)
Procedure, shortened: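 NIH/3T3 stable Gli1-Luc clone, 2,000 cells/well, 4hr settle; cpd + conditioned medium 24hr; Luc reagent 30min RT; luminescence.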

[16] = target: Estrogen receptor beta (Homo sapiens) (UniProt Q92731); test: qHTS assay to identify small molecule agonists of the estrogen receptor beta (ER-beta) signaling pathway (AID 1259377; active = well fitted activation curve with a large enough effect in the signal ratio in the repeat runs, not every such curve was filed as active; the % refers to the signal ratio)
Procedure, shortened: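 qHTS in ER-beta-UAS-bla HEK293T cells: 6 hr settling, then 16 hr compound at 37C, then LiveBLAzer substrate 2 h at RT before fluorescence reading.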

[17] = target: Estrogen receptor beta (Homo sapiens) (UniProt Q92731); test: qHTS assay to identify small molecule antagonists of the estrogen receptor beta (ER-beta) signaling pathway (AID 1259378; active = well fitted inhibition curve with a large enough effect in the signal ratio in the repeat runs, not every such curve was filed as active; the % refers to the signal ratio)
Procedure, shortened: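 ER-beta-UAS-bla HEK293T (GripTite) cells in 2% charcoal-stripped FBS medium were preincubated 6 hr at 37C, dosed with compound, then stimulated with 1 nM E2 (final) for 16 hr; beta-lactamase reporter read by B/G FRET fluorescence after 2 hr substrate loading.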

[18] = target: Estrogen receptor (Homo sapiens) (UniProt P03372); test: qHTS assay to identify small molecule antagonists of the estrogen receptor alpha (ER-alpha) signaling pathway using the BG1 cell line in the presence of 0.1 nM 17-beta-estradiol (AID 1259244); note: nearly all actives have a fitted effect of over 50% in size
Procedure, shortened: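 Compounds were tested against 0.1 nM (final) 17beta-estradiol in VM7Luc4E2 cells, which express full-length ER-alpha and an ERE-luciferase reporter; luminescence was recorded following 22 h exposure.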

Thyrotropin receptor (Homo sapiens), sequence (P16473 whole entry, looked up): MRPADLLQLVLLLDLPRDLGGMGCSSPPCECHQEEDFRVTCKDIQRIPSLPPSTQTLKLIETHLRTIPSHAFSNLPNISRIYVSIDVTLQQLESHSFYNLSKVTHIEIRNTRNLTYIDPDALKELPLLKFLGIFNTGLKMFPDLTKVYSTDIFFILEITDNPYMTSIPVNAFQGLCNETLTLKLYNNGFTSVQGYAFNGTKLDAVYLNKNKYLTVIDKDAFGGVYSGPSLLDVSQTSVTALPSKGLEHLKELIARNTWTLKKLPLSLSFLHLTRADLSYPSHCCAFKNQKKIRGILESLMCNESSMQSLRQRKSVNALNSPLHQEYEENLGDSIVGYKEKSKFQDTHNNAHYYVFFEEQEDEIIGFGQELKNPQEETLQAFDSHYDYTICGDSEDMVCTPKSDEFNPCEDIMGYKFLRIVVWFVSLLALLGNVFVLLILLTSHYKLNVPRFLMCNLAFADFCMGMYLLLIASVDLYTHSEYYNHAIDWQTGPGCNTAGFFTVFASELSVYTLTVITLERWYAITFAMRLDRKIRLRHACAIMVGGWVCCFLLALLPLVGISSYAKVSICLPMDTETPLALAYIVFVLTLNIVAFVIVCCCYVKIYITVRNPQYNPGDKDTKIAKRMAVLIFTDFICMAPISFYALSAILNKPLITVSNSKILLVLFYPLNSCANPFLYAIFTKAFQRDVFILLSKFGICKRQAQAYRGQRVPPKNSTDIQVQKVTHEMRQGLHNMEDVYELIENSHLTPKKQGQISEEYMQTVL
Estrogen receptor (Homo sapiens), sequence (P03372 whole entry, looked up): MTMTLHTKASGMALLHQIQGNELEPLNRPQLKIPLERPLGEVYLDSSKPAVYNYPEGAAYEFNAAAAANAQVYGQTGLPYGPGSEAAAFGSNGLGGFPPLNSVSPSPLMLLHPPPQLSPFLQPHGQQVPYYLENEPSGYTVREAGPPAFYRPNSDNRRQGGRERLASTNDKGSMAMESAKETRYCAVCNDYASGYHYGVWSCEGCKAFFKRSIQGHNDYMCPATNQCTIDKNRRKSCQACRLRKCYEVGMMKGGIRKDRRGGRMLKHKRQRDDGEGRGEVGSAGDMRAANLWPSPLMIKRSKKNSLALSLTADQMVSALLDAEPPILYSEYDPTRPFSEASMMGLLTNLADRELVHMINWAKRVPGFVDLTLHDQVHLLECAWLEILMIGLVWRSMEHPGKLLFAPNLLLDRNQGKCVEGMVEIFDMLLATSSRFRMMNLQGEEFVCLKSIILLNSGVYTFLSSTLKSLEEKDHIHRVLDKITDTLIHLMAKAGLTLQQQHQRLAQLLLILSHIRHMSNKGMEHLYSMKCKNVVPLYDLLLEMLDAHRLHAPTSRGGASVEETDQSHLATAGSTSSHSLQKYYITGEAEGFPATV
Estrogen receptor beta (Homo sapiens), sequence (Q92731 whole entry, looked up): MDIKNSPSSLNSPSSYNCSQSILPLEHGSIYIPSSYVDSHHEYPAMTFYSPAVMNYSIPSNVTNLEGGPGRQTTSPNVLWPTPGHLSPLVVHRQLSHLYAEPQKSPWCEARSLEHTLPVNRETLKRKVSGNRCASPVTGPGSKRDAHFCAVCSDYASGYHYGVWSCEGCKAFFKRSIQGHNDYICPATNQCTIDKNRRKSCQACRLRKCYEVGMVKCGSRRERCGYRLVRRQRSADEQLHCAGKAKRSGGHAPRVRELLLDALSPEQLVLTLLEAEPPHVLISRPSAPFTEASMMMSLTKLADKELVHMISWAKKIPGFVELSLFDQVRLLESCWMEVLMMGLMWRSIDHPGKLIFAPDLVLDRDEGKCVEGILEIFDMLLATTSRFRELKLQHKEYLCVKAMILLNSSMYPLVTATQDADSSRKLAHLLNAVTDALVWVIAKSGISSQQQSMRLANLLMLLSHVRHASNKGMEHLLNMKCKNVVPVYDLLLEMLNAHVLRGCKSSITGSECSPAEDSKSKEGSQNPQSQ

Row | Structure (SMILES) | Potency [1] | Potency [2] | Potency [3] | Potency [4] | outcome [5] | Potency [6] | Potency [7] | outcome [8] | Potency [9] | Potency [10] | Potency [11] | Potency [12] | Potency [13] | Potency [14] | Potency [15] | Potency [16] | Potency [17] | Potency [18]
1 | CN1CCC(OC(c2ccccc2)c2ccccc2)CC1 | inactive | inactive | inactive | inactive | inactive | inactive | inactive | inactive | inactive | inactive | inactive | inactive | inactive | inactive | – | – | – | –
2 | CN1CCC(=C2c3ccccc3C=Cc3ccccc32)CC1 | inactive | inactive | inactive | inactive | inactive | inactive | inactive | – | inactive | 26.6 µM (active) | 21.1 µM (active) | inactive | – | inactive | 0.335 µM (active) | inactive | inactive | –
3 | COc1ccc([C@@H]2Sc3ccccc3N(CCN(C)C)C(=O)[C@@H]2OC(C)=O)cc1 | inactive | inactive | inactive | inactive | inactive | inactive | inactive | inactive | inactive | 15 µM (active) | 21.1 µM (active) | – | – | inactive | inactive | – | – | –
4 | N=C(N=C(N)N)N1CCOCC1 | inactive | inactive | inactive | inactive | inactive | inactive | inactive | inactive | inactive | – | inactive | inactive | inactive | inactive | inactive | – | inactive | –
5 | CN(C(=O)CCCOc1ccc2[nH]c(=O)ccc2c1)C1CCCCC1 | inactive | inactive | inactive | inactive | inactive | inactive | inactive | inactive | inactive | inactive | inactive | – | – | inactive | – | inactive | – | –
6 | CC(=O)NCCCS(=O)(=O)O | inactive | inactive | inactive | inactive | inactive | inactive | inactive | inactive | inactive | inactive | inactive | inactive | inactive | inactive | – | – | inactive | –
7 | N#CCCNCCC#N | inactive | inactive | – | – | inactive | inactive | inactive | inactive | inactive | inactive | inactive | inactive | – | – | inactive | – | – | inactive
8 | CC(Cc1cccc(C(F)(F)F)c1)NCCOC(=O)c1ccccc1 (stereo unspecified) | inactive | inactive | inactive | inactive | inactive | inactive | inactive | inactive | inactive | – | inactive | – | inactive | inactive | – | – | – | –
9 | c1ccc(-c2nc[nH]c2-c2ccccc2)cc1 | inactive | inactive | inactive | inactive | inactive | inactive | inactive | inactive | inactive | inactive | inactive | – | – | inactive | – | – | – | –
